Assay results: PubChem BioAssay AID1345082 (National Center for Advancing Translational Sciences (NCATS), 2018)
The whole screen tested about 94,000 compounds, of which about 4,000 (4.3%) were called active. Entries that show only a call come without a potency. Not shown: some 29% with an inconclusive outcome. The call rests on the fitted dose curve; in most records, active means well fitted inhibition curve with a large enough effect; inconclusive means small, poorly fitted or top-dose-only effect; inactive means no such curve, though single readings can be large or run the other way. The full list was thinned out, with actives kept by preference.

Experiment: Cytotoxic Profiling in NIH 3T3 Cell Line of Diverse Libraries Using Quantitative High-Throughput Screening; further: nearly all actives have a fitted effect of over 55% in size
Details: NIH 3T3 viability, CellTiter-Glo ATP luminescence, 48-72 h; series mostly up to 96.7 µM
Source text: Cell-based phenotypic screening is a commonly used approach to discover biological pathways, novel drug targets, chemical probes and high-quality hit-to-lead molecules. Many hits identified from high-throughput screening campaign are ruled out through a series of follow-up potency, selectivity/specificity, and cytotoxicity assays. Prioritization of molecules with little or no cytotoxicity for a more in-depth downstream evaluation influence the future direction of projects, so cytotoxicity profiling of the screening libraries at early stage is essential for increasing the likelihood of candidate success. In this study, we analyzed results from a cell-based cytotoxicity screening campaign, comprising nearly 10,000 compounds in NCATS annotated libraries, and over 100,000 compounds in a diversity library, evaluated in four normal cell lines (HEK 293, NIH 3T3, CRL-7250 and HaCat) and a cancer cell line (KB 3-1, a HeLa subline) with overall screening outcomes, hit rates, pan-activity and selectivity. For the annotated library, we also examined the primary targets and mechanistic pathways regularly associated with cell death. To our knowledge, this is the first study to use high-throughput screening to profile large libraries for cytotoxicity assessment in both normal and cancer cell lines. In summary, the results generated here constitutes a valuable resource for the scientific community and provides insight on identifying cytotoxic compounds with particular mechanisms of action, and prioritizing compounds with suitable cytotoxicity profile for further evaluation.
NIH 3T3 cells were seeded into white 1536-well plates using a Multidrop Combi peristaltic dispenser (ThermoFisher, Waltham, MA) at a density of 400 cells/well in 5 uL of medium respectively. A pintool (Kalypsys) was used to transfer 23 nL of compound solution to the 1536-well assay plates. After 48 or 72 hr incubation at 37 degree Celsius, 5% CO2 and 95% humidity, 2.5 uL of CellTiter-Glo (Promega) was dispensed into each well using a dispenser (Aspect Automation, St. Paul, MN) with solenoid valves (Lee Valves, Westbrook CT). Plates were left at room temperature for 10 min before imaging the ATP-coupled luminescence using a ViewLux microplate imager (PerkinElmer, Waltham, MA).
Potency means the concentration at half of the fitted maximal effect.

| SMILES | Potency |
| --- | --- |
| Cc1cccc(C)c1-c1nc(C(=O)NCc2ccc(F)cc2)n2ccccc12 | inactive |
| CNC(=O)c1cc(C)nc2onc(C3CCN(C(=O)C4CCCCC4)C3)c12 (stereo unspecified) | inactive |
| O=c1n(CCN2CCN([S+](=O)([O-])c3cccs3)CC2)nc2n1CCCC2 | inactive |
| COc1cccc(CN2C(=O)OC3(CCN(C(=O)c4scnc4C)CC3)C2(C)c2cccnc2)c1 (stereo unspecified) | 31.6 µM (active) |
| CN(C)CCNC(=O)c1nc2nc(-c3ccccc3)c(-c3cccc(F)c3)cc2n1C | 25.1 µM (active) |
| O=C(NCC1CN(Cc2ccccc2)CC12CN(c1ccccc1)C2)Nc1ccccc1 (stereo unspecified) | 39.8 µM (active) |
| CN1C(=O)CCC2(CNC(=O)c3ccoc3)CCCC=C12 (stereo unspecified) | inactive |
| CN(C)C[C@@H]1CN(C)C[C@H]1NC(=O)c1cnn(C)c1 | inactive |
| CNc1nc(C(=O)NCc2ccc3[nH]c(-c4ccc(F)cc4)c(C)c3c2)cs1 | 50.1 µM (active) |
| Cc1cccc(-c2noc([C@@H]3Cc4nc[nH]c4CN3C(=O)CCC(=O)O)n2)c1 | inactive |
| O=Cc1ccccc1-c1ccc(O)cc1 | 79.4 µM (active) |
| Cc1ccc(NC(=O)[C@@H]2CNC[C@H](C(=O)NCc3ccccn3)C2)cn1 | inactive |
| Cc1ccc(-n2cccn2)c(CN2CCC(CNS(C)(=O)=O)C2)c1 (stereo unspecified) | inactive |
| Cn1c(=O)n([C@H]2CCCN(C(=O)C3CC=CC3)C2)c2ncccc21 | inactive |
| CCn1cnnc1CC1CCN(C(=O)C2CCN(Cc3nc(-c4cccc(C)c4)oc3C)CC2)CC1 | inactive |
| O=C(CC1COCCN1)N1CCC(OCc2cccnc2)CC1 (stereo unspecified) | inactive |
| CC(=O)N1CCC(N2CCC[C@H]2c2nc(-c3ccc(-c4cncnc4)nc3)no2)CC1 | inactive |
| Cc1cc(C(=O)N2CCC(N3C(=O)C(O)C34CCCCC4)CC2)nn1C (stereo unspecified) | inactive |
| Cn1c(=O)n(C)c2cc(S(=O)(=O)N[C@@H]3CCOC[C@H]3O)ccc21 | inactive |
| O=C1Nc2ccc(-c3ccsc3)cc2C(=O)N2CC[C@H](NS(=O)(=O)c3cccs3)[C@@H]12 | inactive |
| Cc1nc(N2CCC(NC(=O)C(C)Oc3ccccc3)CC2)cc(C(F)(F)F)n1 (stereo unspecified) | inactive |

| SMILES | Potency |
| --- | --- |
| O=C(c1ccc(Cl)cc1)N1CCCC2(CNc3ncccc3[S+](=O)([O-])N2)C1 (stereo unspecified) | inactive |
| COc1ccc(-c2cc(C[C@H]3CNCC[C@H]3CC(=O)NCCN(C)C)no2)cc1 | inactive |
| CCn1nccc1C(=O)N1CCCCCC1c1nc(C2CC2)no1 (stereo unspecified) | inactive |
| Cn1cnnc1CC1CCCN(C(=O)c2ccsc2)C1 (stereo unspecified) | inactive |
| O=C1CC(c2ccccc2)N(Cc2ccncc2)CCCN(Cc2cccnc2)CCN1 (stereo unspecified) | inactive |
| O=C(NCc1ccc2c(c1)OCO2)c1noc(-c2ccc(F)cc2)n1 | inactive |
| COc1ccc(CNC(=O)CC[C@@H]2CNC(=O)[C@@H]3C[C@H](NC(=O)NC(C)C)CN23)cc1 | inactive |
| O=C(c1c[nH]c2ccccc12)N1CCC2(COc3ccncc3S(=O)(=O)N2)C1 (stereo unspecified) | inactive |
| Cc1ccc(CNC(=O)C2CCN(C(=O)c3ncn4c3COC(c3ccc(F)cc3)C4)CC2)cc1 (stereo unspecified) | inactive |
| COCC1CN(C(C)=O)CC12CCN(Cc1cccc(C#N)c1)CC2 (stereo unspecified) | inactive |
| CN(C)CCN(C)C(=O)c1ccc2c(c1)NC(C)(COc1ccc3[nH]ccc3c1)CO2 (stereo unspecified) | 79.4 µM (active) |
| COc1ccc(OCC2(C)COc3ccc(C(=O)Nc4cccnc4)cc3N2)cc1 (stereo unspecified) | 44.7 µM (active) |
| Cc1nn2c(c1-c1ccnn1C(C)C)N(CC1CCOCC1)CCC2 | 31.6 µM (active) |
| COc1ccc(CC(=O)NC2CCCc3c2[nH]c2ccccc32)cc1 (stereo unspecified) | 31.6 µM (active) |
| Cc1ccc(CN2CCC(C3CCN(S(C)(=O)=O)CC3)C2)nc1 (stereo unspecified) | inactive |
| CNC(=O)[C@@H]1CN(C(=O)c2cccc(OC)c2)C[C@H]1COC | inactive |
| O=C(Cc1cccnc1)N1CCCC(c2nc(CCOCC3CCCC3)no2)C1 (stereo unspecified) | inactive |
| O=C(O)C[C@@H]1CCN(C(=O)C(=O)O)C[C@@H]1CC1=NCCc2cc(F)ccc21 | inactive |
| O=C(NCC(F)F)[C@@H]1CCCN1c1nccc(Nc2ccccc2Cl)n1 | inactive |
| O=C(NCCc1ccc(Cl)cc1)c1ccc2oc(-c3cccnc3)nc2c1 | inactive |
| CNC(=O)[C@@H](c1ccccc1F)N1CCC[C@H]1C(=O)NCCOC | inactive |

| SMILES | Potency |
| --- | --- |
| O=C(c1cccnc1)N1CCC(Cc2nc(C3CCOCC3)no2)CC1 | inactive |
| Cc1ccccc1OCC(=O)N1CCC2(CC1)NC(=O)N(Cc1ccccc1)C2=O | inactive |
| CCn1ccc(C(=O)NCC2CCCCC(=O)N2)n1 (stereo unspecified) | inactive |
| Cc1ccc(F)cc1S(=O)(=O)N1CCn2c(nn(CC3CC3)c2=O)C1 | inactive |
| COc1ccc(-c2cc(N3CCCN(C(=O)c4ccc(C)cc4)CC3)n[nH]2)cc1 | inactive |
| COc1ccc(C(=O)N2CCCC2C(=O)N2CCCC2c2nc3ccncc3[nH]2)cc1 (stereo unspecified) | inactive |
| O=C1CC(c2ccccc2)N(C(=O)CNC(=O)C2CCC2)CCCCCN1 (stereo unspecified) | inactive |
| Cc1cccc(C)c1-c1nc(C(=O)N2CCN(c3ncccn3)CC2)n2ccccc12 | 39.8 µM (active) |
| CN1C(=O)c2cccn2CC1C(=O)NC1CCN(Cc2ccccc2)CC1 (stereo unspecified) | inactive |
| O=C1NC2(Cc3ccccc31)CN([S+](=O)([O-])c1cccc(C(F)(F)F)c1)C2 | inactive |
| CCNC(=O)O[C@@H]1CO[C@H]2[C@@H]1OC[C@@H]2NC(=S)Nc1cccc2ccccc12 | 79.4 µM (active) |
| COCc1cc(=O)n(CC(=O)NCc2ccc(C)cc2)c(N2CCOCC2)n1 | inactive |
| O=C(NCC1CCOCC1)c1ccc2[nH]ccc2c1 | inactive |
| COc1ccc(-c2noc(-c3nnn4c3COC(c3ccc(Cl)cc3)C4)n2)c(OC)c1 (stereo unspecified) | inactive |
| CCOCCN1C(=O)COC[C@@H]1[C@H](O)c1ccc(NC(=O)c2cnccn2)cc1 | inactive |
| COc1ccc(CCC(=O)N2CCCC3(CC2)CN(C)C(=O)O3)cc1OC (stereo unspecified) | inactive |
| COc1ccc(CNC(=O)[C@H]2O[C@H](CCN3CCN(C)CC3)CC[C@@H]2O)cc1 | inactive |
| CCc1nc2nccc(-c3ccco3)n2n1 | inactive |
| Cc1ccc(C)c(S(=O)(=O)c2nnn3c2nc(NCc2ccc(F)cc2)c2ccccc23)c1 | 28.2 µM (active) |
